Measurements published in ChEMBL document CHEMBL1157539, “Thousands of chemical starting points for antimalarial lead identification” (Nature, 2010).

Legend:
Type in all cases: functional
Plasmodium falciparum [1] = experiment: GSK_TCMDC: Inhibition of Plasmodium falciparum 3D7 in whole red blood cells, using parasite LDH activity as an index of growth. Test compounds present at 2uM
Plasmodium falciparum [2] = experiment: GSK_TCMDC: Inhibition of Plasmodium falciparum Dd2 in whole red blood cells, using parasite LDH activity as an index of growth. Test compounds present at 2uM
HepG2 = experiment: GSK_TCMDC: Percent inhibition of human HepG2 cell line. Test compounds present at 10uM.

Compound | Inhibition (Plasmodium falciparum [1]) | Inhibition (Plasmodium falciparum [2]) | Inhibition (HepG2)
CCN(CC)CCN(Cc1ccc(-c2ccc(C(F)(F)F)cc2)cc1)C(=O)Cn1c(CCc2ccc(F)cc2)nc(=O)c2sccc21.O=C(O)C(O)C(O)C(=O)O | 99% | 90% | 100%
CC(=O)Nc1ccc(Nc2cc(C)nc(Nc3ccc(NC(C)=O)cc3)n2)cc1 | 99% | 65% | 4%
CCN(CC)CCNC(=O)c1ccc(Nc2ncc([N+](=O)[O-])c(Nc3ccccc3OC)n2)cc1.Cl | 97% | 58% | 59%
Cc1ccc(C)c(Cn2ccc3nc(Cl)nc(Cl)c32)c1 | 95% | 68% | 0%
Cl.Cl.N=C(N)Nc1ccc(Cc2ccc(NC(=N)N)cc2)cc1 | 93% | 94% | 35%
CCCNC(=O)c1cncc(-c2ccc(CNC3Cc4ccccc4C3)cc2)c1.O=C(O)C(F)(F)F | 97% | 21% | 9%
CC(C)(C)OC(=O)C1CCCN(Cc2ccc(-c3cccc(-c4nc5ccccc5[nH]4)c3)cc2)C1.O=C(O)C(F)(F)F (stereo not given) | 93% | 27% | 37%
Cc1noc(C)c1C(=O)N1CCCC(c2[nH]c3c(C)cccc3c2-c2ccncc2)C1.Cl (stereo not given) | 100% | 100% | 16%
Cc1nnc2c(NC(=O)NC3CCCC3)cc3ccc(-c4cccc(CN(C)C)c4)cc3n12 | 90% | 25% | 42%
CCC(C)(C)c1ccc(S(=O)(=O)Nc2ccc(Cl)c(OCCN3CCCCC3)c2)cc1 | 88% | 93% | 100%
